Test results reported in PubChem BioAssay (NCI).
Compounds without any hit were thinned out: in the full panel of roughly 79,000, 15% have a hit. A number with no mark means an inactive call. Activity calls are given as the source filed them. Rule as the data show it: active = growth inhibition above about 70%; inactive = the rest.

Key:
[1] = NCI Yeast Anticancer Drug Screen. Data for the rad50 strain (AID 155);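 also: 0% = growth of vehicle-only cultures of the same strain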; conditions: S. cerevisiae rad50 strain growth inhibition, hits give high values
Method in brief: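 DNA repair mutant yeast, compound exposure, growth read-out; inhibition is taken relative to vehicle.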

[2] = NCI Yeast Anticancer Drug Screen. Data for the mec2-1 strain (AID 157); conditions: S. cerevisiae mec2-1 strain, hits give high values
Method in brief: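 Using mec2-1 yeast: add compound, measure growth, express inhibition versus vehicle-treated cultures.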

[3] = NCI Yeast Anticancer Drug Screen. Data for the sgs1 mgt1 strain (AID 161);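 also: 0% = growth of cultures given vehicle only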; conditions: S. cerevisiae sgs1 mgt1 strain, hits give high values
Method in brief: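 Percent growth inhibition was derived by comparing compound-exposed mutant yeast with vehicle-exposed cultures. The strain carries alterations in DNA damage repair.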

[4] = NCI Yeast Anticancer Drug Screen. Data for the cln2 rad14 strain (AID 165);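 also: 0% = growth equal to vehicle treated cultures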; conditions: S. cerevisiae cln2 rad14 strain, hits give high values
Method in brief: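 Yeast strain cln2 rad14, bearing defects in cell cycle control and DNA repair, serves as the test system; values reflect growth inhibition compared with vehicle.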

[5] = NCI Yeast Anticancer Drug Screen. Data for the bub3 strain (AID 167); conditions: S. cerevisiae bub3 mutant strain, hits give high values
Method in brief: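 In this screen, a yeast mutant lacking normal mitotic checkpoint function is challenged with compound. Relative growth versus vehicle gives the inhibition value.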

[6] = NCI Yeast Anticancer Drug Screen. Data for the mlh1 rad18 strain (AID 175); conditions: S. cerevisiae mlh1 rad18 strain growth inhibition, hits give high values
Method in brief: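 Steps: expose repair-defective yeast to compound; measure growth; express inhibition against vehicle-treated controls.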

[7] = at 5.0 µM (retest, dose inferred, filed as 0.5)
[8] = at 50.0 µM (retest, dose inferred, filed as 5.0)

| SMILES | growth inhibition [1, 7] | growth inhibition [1, 8] | growth inhibition ([1]; at 50.0 µM) | growth inhibition [2, 7] | growth inhibition [2, 8] | growth inhibition ([2]; at 50.0 µM) | growth inhibition [3, 7] | growth inhibition [3, 8] | growth inhibition ([3]; at 50.0 µM) | growth inhibition [4, 7] | growth inhibition [4, 8] | growth inhibition ([4]; at 50.0 µM) | growth inhibition [5, 7] | growth inhibition [5, 8] | growth inhibition ([5]; at 50.0 µM) | growth inhibition [6, 7] | growth inhibition [6, 8] | growth inhibition ([6]; at 50.0 µM) |
| --- | --- | --- | --- | --- | --- | --- | --- | --- | --- | --- | --- | --- | --- | --- | --- | --- | --- | --- |
| Cc1ccc(N=Nc2sc(N)nc2C)cc1C | -154% | -57% | 64% | -51% | -30% | 35.8% | -65% | -45% | 14.1% | -58% | -47% | 30.1% | -62% | -12% | 87.9% (active) | -125% | -52% | 85.4% (active) |
| CCCOC1(C)CC(c2cc(OC)c(OC)c(OC)c2)c2cc3c(cc2O1)OCO3 (stereo not given) | 5% | 96% (active) | 5.1% | 5% | 100% (active) | 7.75% | 5% | 99% (active) | -2.6% | 4% | 99% (active) | 34.7% | 5% | 99% (active) | 3.15% | 2% | 99% (active) | 18.9% |
| CCCCNc1cccc2ncccc12 | 11% | 53% | 17.1% | 9% | 34% | 9.85% | 14% | 58% | 21.8% | 9% | 28% | -3.9% | 4% | 31% | -4.2% | 21% | 57% | 50% |
| Cc1cc(C)c(O)c(C2CC3CCC2(C)C3(C)C)c1 (stereo not given) | 2% | 87% (active) | 95.6% (active) | 1% | 92% (active) | 95% (active) | 5% | 91% (active) | 95.8% (active) | 4% | 91% (active) | 95.2% (active) | 7% | 92% (active) | 96.5% (active) | -1% | 94% (active) | 95.5% (active) |
| O=[N+]([O-])c1ccc2nc(-c3ccccn3)[nH]c2c1 | -2% | 27% | 86.3% (active) | 1% | 5% | 87% (active) | -13% | 17% | 73.6% (active) | -12% | -3% | 77.3% (active) | -25% | 16% | 88.6% (active) | -38% | 42% | 88.5% (active) |
| Oc1ccc2c(c1)Cc1ccccc1-2 | 1% | 70% (active) | 93.2% (active) | 0% | 28% | 87.1% (active) | 1% | 28% | 53% | -8% | 70% (active) | 88.3% (active) | -2% | 82% (active) | 98.2% (active) | -1% | 72% (active) | 93.1% (active) |
| NC(=S)N/N=C1\NC(=O)/C(=C/c2ccc3c(c2)OCO3)S1 | 16% | 12% | -45.6% | 15% | 20% | -40.6% | 13% | 13% | -13.3% | 16% | 11% | -13.9% | 9% | 31% | 0.7% | 14% | 18% | -14% |
| CCCCN(c1ccccc1)c1ncnc2c1ncn2C | 1% | 83% (active) | 89.7% (active) | -3% | 86% (active) | 79.8% (active) | 0% | 86% (active) | 89% (active) | 0% | 76% (active) | 74.2% (active) | 6% | 88% (active) | 79.2% (active) | 5% | 89% (active) | 89.9% (active) |
| CCN1C(/C=C/c2ccc(O)c3ncccc23)CCC2CC(C)CCC21 (stereo not given) | 20% | 94% (active) | 95.3% (active) | 12% | 97% (active) | 95.5% (active) | 62% | 96% (active) | 95.5% (active) | 10% | 90% (active) | 88.9% (active) | 30% | 94% (active) | 94% (active) | 41% | 94% (active) | 94.3% (active) |
| CCCC/C(=C\c1cc(Cl)c(O)c(Cl)c1)C(=O)O | 4% | 79% (active) | 59.5% | 2% | 79% (active) | 70.8% (active) | 2% | 82% (active) | 71.8% (active) | -5% | 76% (active) | 72.4% (active) | 1% | 79% (active) | 56% | -16% | 85% (active) | 87.5% (active) |
